This note sets out measurements from PMC7826789 (International Journal of Molecular Sciences, 2021).

The test system of assay [1] is HCK.
The test system of assay [2] is HIPK1.
The subject of assay [3] is HIPK2.
For assay [4], the system named is HIPK3.
The subject of assay [5] is HIPK4.
Assay [6] relates to Haspin.
For assay [7], the system named is ICK.
Assay [8] has as its system IKBKB.

Turning to `COc1cc2ncnc(Nc3cccc(Cl)c3F)c2cc1O[C@H]1CC[C@H]([C@@H]2NCCNC2=O)CC1` [BI00133844], the Kinases covered result in assay [1] is given as “HCK”.
As for `COc1ccc2c(-c3ccnc(Nc4cccc(OC(F)(F)F)c4)n3)cnn2n1` [GW810372X], the Kinases covered entry in assay [2] is on record as “HIPK1”.
Consider `CCOc1ccc2c(-c3ccnc(Nc4cccc(C(F)(F)F)c4)n3)cnn2n1` [GW811761X], for which the Kinases covered result is listed as “HIPK2” in assay [3] and “HIPK3” in assay [4].
With `COC[C@@H](C)N[C@H]1CC[C@H](Nc2cc(-c3cccc(NCC4(C#N)CCOCC4)n3)c(Cl)cn2)CC1` [NVP-2], the Kinases covered entry in assay [5] is on record as “HIPK4”.
In the case of `CCCc1cc(N2CCCN(C)CC2)nc2sc3c(N)ncnc3c12` [BI00604564], in assay [6], the Kinases covered result is on record as “Haspin”.
In the case of `Cc1cc(NC(=O)c2cccc(NC(=O)/C=C/CN(C)C)c2)ccc1Nc1nccc(-c2cccnc2)n1` [JNK-IN-7], the Kinases covered entry in assay [7] is reported as “ICK”.
Regarding `CCC(NN(C)C)=C1C(=O)Nc2ccc(C(C)=O)cc21` [BI00036838], the Kinases covered result in assay [7] is given as “ICK”.
Regarding `c1ccc(-c2cc3ccncc3cc2OC2CCNCC2)cc1` [GSK1122999], the Kinases covered result in assay [8] is recorded as “IKBKB”.
